Results published in PubChem BioAssay AID463190 (Sanford-Burnham Center for Chemical Genomics, 2010).
Out of some 330,000 compounds screened, about 7,300 (2.2%) were called active. This is one part of a sample in which actives are shown more often than they occur.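 The calls were made as follows: active = inhibition of at least 40%; inactive = the rest.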

Assay: growth inhibitors of tim10-1 mutant yeast, primary screen, luminescence, uHTS (AID 463190);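 also: mutant grown at 25 °C; 0% = DMSO wells with yeast and 100% = wells holding no yeast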
Settings: S. cerevisiae tim10-1 ts strain growth, BacTiter-Glo, 24 h; at 20 µM; stronger effect = higher value

Row | SMILES | inhibition
1 | COc1cccc(-n2c(=S)sc3c(=O)n(-c4ccccc4OC)c(SCC4OCCO4)nc32)c1 | 4.35% (inactive)
2 | COC(=O)c1ccc(CNC(=O)c2ccc(S(=O)(=O)N3CCCCCC3)cc2)cc1 | 14.2% (inactive)
3 | COc1ccccc1CNC(=O)CCCN1C(=O)NC2(CCCC2)C1=O | 6.1% (inactive)
4 | O=C(O)c1ccn(COc2ccc(Br)cc2)n1 | -4% (inactive)
5 | Cc1ccnc2nc(C(=O)OCC(=O)N(CC(C)C)CC(C)C)nn12 | 13.2% (inactive)
6 | COc1ccc(/C(N)=N/OC(=O)Oc2ccccc2)cc1 | 5.03% (inactive)
7 | CCc1nn(CCCC(=O)Nc2ccc(C)c(C)c2)c(=O)c2cc3occc3n12 | 33.6% (inactive)
8 | O=C(NN=Cc1ccc(N2CCOCC2)cc1)c1cc2ccccc2cc1O | 0.793% (inactive)
9 | CN1CCN(c2ccccc2NC(=O)COc2ccc(C3CCCCC3)cc2)CC1 | 42.9% (active)
10 | O=C(O)CC12CC3CC(C1)CC(n1ncc(NCc4ccc(F)cc4)c(Cl)c1=O)(C3)C2 | 0.72% (inactive)
11 | O=C1c2cccc(OCC(=O)N3N=C(c4cccs4)CC3c3ccc(F)cc3)c2CCN1Cc1ccccc1 (centres undefined) | 19.6% (inactive)
12 | CC1=C(C(=O)OCc2ccccc2)C(c2ccco2)n2ncnc2N1 (centres undefined) | 20.9% (inactive)
13 | Cc1cc(C)nc(SCC(=O)c2ccc(Cl)cc2)n1 | 7.83% (inactive)
14 | c1ccc(-c2cn3c(n2)CCc2ccc4cccnc4c2-3)cc1 | 42% (active)
15 | CCCCCCCCCCCCCCCC(=O)OC/C=C(C)/C=C/C=C(C)/C=C/C1=C(C)CCCC1(C)C | 40.7% (active)
16 | O=C(CSc1nc(Nc2ccccc2)nc(N2CCOCC2)n1)Nc1cc(Cl)ccc1O | -0.275% (inactive)
17 | Cc1ccc(S(=O)(=O)NCC(=O)NNC(=O)c2ccc(Br)cc2)cc1C | 6.99% (inactive)
18 | Cc1ccc(NS(=O)(=O)c2ccc(C(=O)NCCCN3CCOCC3)cc2)cc1 | -36% (inactive)
19 | CCOC(=O)C1CCN(C(=O)Cn2nc(C)c3c(C)n(-c4ccccc4)nc3c2=O)CC1 | 27.3% (inactive)
20 | Cc1ccc(NC(=S)Nc2ncccc2C)c(C)c1 | 36.8% (inactive)
21 | Cc1cc(Br)ccc1SCC(=O)OCC(=O)NCc1ccc2c(c1)OCO2 | 28% (inactive)
22 | CN(NC(=O)c1ccccc1F)c1nc(C(F)(F)F)nc2ccccc12 | 6.21% (inactive)
23 | O=C(CSc1ccc(-c2ccco2)nn1)Nc1cccc(F)c1 | 3.73% (inactive)
24 | O=C(Cc1ccc2c(c1)CCCC2)Nc1ccccc1Cl | 10.5% (inactive)

Row | SMILES | inhibition
25 | Cc1cccc(OCC(=O)NCCNC(=O)c2cccnc2)c1 | -27.3% (inactive)
26 | O=C(CN1CCN(C2CCCCC2)CC1)Nc1ccccc1N1CCCCC1 | -10.4% (inactive)
27 | Cc1cnc(CN(C)C(=O)CC2C(=O)NCCN2Cc2cccc(F)c2F)[nH]1 (centres undefined) | 0.623% (inactive)
28 | Cc1cc(C)nc(S/C=C/C(=O)c2ccccc2)n1 | 62.9% (active)
29 | COc1ccc(/C=C2\SC(=S)N(CCC(=O)Nc3cccc(C(=O)O)c3)C2=O)cc1OC | 21.8% (inactive)
30 | CC(C)(C)n1c(=O)[nH]c2c(c1=O)CCC2 | -3.65% (inactive)
31 | CCn1c(/C=C/c2ccc([N+](=O)[O-])o2)nc2ccccc2c1=O | 69.9% (active)
32 | Cc1ccc(S(=O)(=O)N(Cc2cccc([N+](=O)[O-])c2)C(=O)N2CCN(C)CC2)cc1 | 26.5% (inactive)
33 | O=C(CCc1ccc(S(=O)(=O)N2CCOCC2)cc1)Nc1ccc2ccccc2c1 | 41.9% (active)
34 | O=[N+]([O-])c1cccc(/C=N/Nc2ncc(Br)cn2)c1 | -23.5% (inactive)
35 | Cc1cc(SCc2c(F)cccc2Cl)nc(=O)[nH]1 | 6.52% (inactive)
36 | CCS(=O)(=O)c1cc([N+](=O)[O-])c(Sc2ccccc2N)s1 | 7.45% (inactive)
37 | COc1cccc(CNc2nc(C(F)(F)F)nc3ccccc23)c1 | 39.2% (inactive)
38 | S=C(NCCCc1ccccc1)Nc1ccc(Br)cc1 | 64.1% (active)
39 | COCCNC(=O)CSc1nc2c(n1-c1ccccc1)CCCC2 | 12% (inactive)
40 | COc1ccccc1Nc1ncnc2c1oc1ccccc12 | 3.5% (inactive)
41 | Cc1ccc(/C=N/NC(=O)CN2CCN(Cc3ccccc3)CC2)s1 | -3.89% (inactive)
42 | Cc1cc(NCc2ccco2)n2c(nc3ccccc32)c1C#N | 7.48% (inactive)
43 | COc1ccc(N2CCN(C(=O)c3ccc4c(Cl)c5c(nc4c3)CCCC5)CC2)cc1 | -0.417% (inactive)
44 | Cc1sc2ncnc(SCC(=O)Nc3ccc(CN4CCCC4)cc3)c2c1C | 46.3% (active)
45 | O=S(=O)(c1ccc(F)cc1)N1CCN(C(=S)NC2CCCC2)CC1 | 16% (inactive)
46 | Cc1ccc(-c2ccc(/C=C(\C#N)C(N)=S)o2)c([N+](=O)[O-])c1 | 57.3% (active)
47 | O=C(OCC(=O)N1CCc2ccccc21)C1CCCN1S(=O)(=O)c1ccc(Cl)cc1 (centres undefined) | -10.6% (inactive)
48 | Cc1cccc(OCC(O)Cn2c(N3CCCCC3)nc3c2c(=O)[nH]c(=O)n3C)c1 (centres undefined) | 12.9% (inactive)

Row | SMILES | inhibition
49 | Cc1c(NC(=O)Nc2ccccc2Cl)sc(=S)n1C | 12% (inactive)
50 | O=C(O)c1cc([N+](=O)[O-])c(Nc2cccc3ccccc23)c([N+](=O)[O-])c1 | 7.28% (inactive)
51 | O=C(c1cc(=O)c2ccccc2o1)N1CCN(c2ccccc2)CC1 | 5.8% (inactive)
52 | COCC1CCN(C(=O)C2CCC(=O)N(CC3CCCCC3)C2)CC1 (centres undefined) | -9.11% (inactive)
53 | Cc1nc(-c2ccc([N+](=O)[O-])cc2)c(-c2ccccc2)o1 | 14.6% (inactive)
54 | Cc1ccc(N2CC(C(=O)N3CCC4(CC3)CC(=O)c3ccccc3O4)CC2=O)cc1C (centres undefined) | 1.3% (inactive)
55 | CCC(=O)Nc1nc(C)c(C(=O)Nc2cccc(Cl)c2)s1 | 2.36% (inactive)
56 | CC(=O)Cc1nsc(NC(=O)c2ccc(Cl)cc2Cl)n1 | 36.5% (inactive)
57 | N#Cc1ccc(CSc2nnc3ccccn23)cc1 | 21.5% (inactive)
58 | Cn1c(C(=O)OC(C(=O)NC2CCCCC2)c2ccccn2)cc2sccc21 (centres undefined) | 40.4% (active)
59 | CS(=O)(=O)n1nc(-c2ccco2)nc1N | 3.68% (inactive)
60 | CCOC(=O)C1=C(C)NC(C)=C(C(=O)OCC)C1C1=COCCO1 | 4.91% (inactive)
61 | Cc1[nH]n(-c2ccccc2)c(=O)c1N=Nc1ccccc1C(=O)N1CCCCC1 | 22.5% (inactive)
62 | CCOC(=O)C1=C(C)N=c2s/c(=C\C(=O)OC)c(=O)n2C1c1ccc(OC)cc1 (centres undefined) | 42.2% (active)
63 | CC(C)(Oc1ccc(C2CC2(Cl)Cl)cc1)C(=O)O (centres undefined) | 9.95% (inactive)
64 | CCN(C(=O)Cc1c(C(=O)O)n(CC)c2ccccc12)c1ccccc1C | 19.7% (inactive)
65 | COCCNC(=S)N(CCc1c(C)[nH]c2ccc(C)cc12)Cc1cccnc1 | 11.6% (inactive)
66 | Cc1[nH]c2ccccc2c1C(=O)CSCC(=O)O | 12.6% (inactive)
67 | Cc1cc(C)c([N+](=O)[O-])cc1-c1ccc(/C=N/NC(=O)c2nonc2N)o1 | -16.4% (inactive)
68 | Cc1[nH][nH]c(=O)c1C(c1ccc(-c2ccc(Cl)cc2)o1)c1c(C)[nH][nH]c1=O | 67.1% (active)
69 | CCSC(C)CC1C/C(=N/O)c2c(C)noc2C1 (centres undefined) | -9.02% (inactive)
70 | CN(C)C(=O)c1ccc(NC(=O)c2ccccc2-c2ccccc2)cc1 | 3.15% (inactive)
71 | CCOC(=O)NC(=O)/C(C#N)=C\c1ccccc1 | 2.89% (inactive)
72 | CC(C)CC(=O)NC(=S)Nc1cc(C(=O)O)ccc1Cl | -9% (inactive)

Row | SMILES | inhibition
73 | COc1ccc(CCC(=O)c2ccc(OC)cc2)cc1 | 5.98% (inactive)
74 | CCCc1[nH]nc2c1C(c1ccc(OC)c(Cn3nc(C)c(Br)c3C)c1)C(C#N)=C(N)O2 (centres undefined) | 11.3% (inactive)
75 | Cc1cccc(C(=O)OC(C)C(=O)NC2CCCc3ccccc32)c1O (centres undefined) | 14.7% (inactive)
76 | COC(=O)c1c(C)[nH]c(C(=O)/C=C/c2ccc(Cl)cc2)c1C | 5.77% (inactive)
77 | COc1cc(Cl)ccc1OCc1cc(C(=O)N(C)CCc2c(C)n[nH]c2C)no1 | 7.82% (inactive)
78 | Cc1cc(OC(=O)c2c(Cl)cccc2Cl)nc(C)n1 | 35% (inactive)
79 | CC(=O)NNC(=O)c1csc(Cc2c(Cl)sc3ccc(Cl)cc23)n1 | 23.3% (inactive)
80 | Cc1cc(N=Nc2ccc3ccccc3c2)ccc1O | 57.7% (active)
81 | CCc1ccc2nc(N(CCCN(C)C)C(=O)c3ccc4c(c3)OCCO4)sc2c1 | 16% (inactive)
82 | O=S(=O)(/N=C(/Nc1ccccn1)c1ccccc1)c1ccc(Cl)cc1 | 20.8% (inactive)
83 | S=C(NCc1cccnc1)Nc1ccc(Cl)cc1Cl | 15% (inactive)
84 | Clc1ccc(Nc2nc(-c3cccs3)cs2)nc1 | 45.1% (active)
85 | COc1ccccc1C1CCN(c2ccc([N+](=O)[O-])cn2)CC1 | 14.4% (inactive)
86 | CSc1ccccc1NC(=O)COC(=O)CCCOc1ccc(C)cc1 | 7.06% (inactive)
87 | O=C(NC1CCCCC1)c1ccc(-c2ccc(Cl)cc2)o1 | 46.1% (active)
88 | CC(CCN1CCN=C1N(C)C)c1ccccc1 (centres undefined) | -14.7% (inactive)
89 | Cc1cccc(/C(N)=N/OC(=O)c2ccccc2Cl)c1 | 59.7% (active)
90 | COCc1cc(=O)[nH]c(-c2ccc(C(F)(F)F)cc2)n1 | -4.56% (inactive)
91 | O=C(NNc1c2ccccc2nc2ccccc12)c1cc2ccccc2cc1O | 48.9% (active)
92 | O=C(O/N=C(/c1ccccc1)c1ccncc1)c1ccccc1[N+](=O)[O-] | 41.3% (active)
93 | CNC[C@@H]1Oc2c(NS(C)(=O)=O)cccc2C(=O)N([C@@H](C)CO)C[C@H]1C | -4.12% (inactive)
94 | COc1ccc(NC(=O)C2COc3ccccc3O2)cc1 (centres undefined) | 21.5% (inactive)
